Source: PubChem BioAssay (EPA / NIEHS)
Inconclusive results are not listed. Activity calls are given as the source filed them. How the source made its calls, unless noted: active means hit-call score of the fitted dose curve at least 0.9, where 1 is the maximum; inactive means score below 0.9.

Experiments:
[1] = APR_HepG2_CellCycleArrest_24hr: Apredica 24-hour HepG2 Assay for Cell Cycle Arrest (AID 2282905); settings: imaging, actives raise or lower the signal;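 further: cell cycle arrest scored as ratio of 2N to 4N nuclear DNA content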
Procedure, shortened: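 Compounds (0.39 to 200 uM, final DMSO 0.5% v/v) are applied to HepG2 cells for 24 hours; cells are then fixed, permeabilized and nuclei labeled with Hoechst 33342. Automated imaging measures DNA content, and activity is fitted in both directions against DMSO.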

[2] = APR_HepG2_NuclearSize_24hr: Apredica 24-hour HepG2 Assay for Nuclear Size (AID 2282907); settings: high-content imaging, actives raise or lower the signal
Procedure, shortened: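 Nuclear size is measured by fluorescence high-content imaging of Hoechst-labelled HepG2 nuclei after 24 hr of treatment (0.39–200 uM, 0.5% DMSO). Cells are fixed in 3.7% formaldehyde before staining, and DMSO serves as the baseline for bidirectional curve fitting.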

[3] = APR_HepG2_CellLoss_24hr: Apredica 24-hour HepG2 Assay for Cell Loss (AID 2282908); settings: high-content imaging;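 on AC50: fit in both directions so a hit may be cell loss or gain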
Procedure, shortened: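 Nuclear count serves as the viability measure: treated cells are fixed, permeabilized and labelled with Hoechst 33342, and six images per well are analysed to identify valid nuclei. Doses span 0.39–200 uM, and activity in either direction is scored against DMSO.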

[4] = APR_HepG2_MicrotubuleCSK_24hr: Apredica 24-hour HepG2 Assay for Microtubule CSK Stabilty (AID 2282909); settings: HepG2 microtubule cytoskeleton imaging, actives raise or lower the signal
Procedure, shortened: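 Compounds were applied to HepG2 cells for 24 hours across 0.39–200 uM in duplicate, with final DMSO at 0.5% v/v. Fixed, permeabilized cells were labeled for alpha-tubulin and nuclei, and tubulin fluorescence was quantified by imaging, fitted bidirectionally against DMSO.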

[5] = APR_HepG2_MitoticArrest_24hr: Apredica 24-hour HepG2 Assay for Mitotic Arrest (AID 2282910); settings: high-content imaging, actives raise or lower the signal
Procedure, shortened: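 High-content imaging of fixed HepG2 cells labeled with Hoechst 33342 and anti-phospho-histone H3, after 24 h treatment. Ten concentrations 0.39 to 200 uM in duplicate, final DMSO 0.5%; changes fitted both directions relative to DMSO.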

[6] = APR_HepG2_MitoMembPot_24hr: Apredica 24-hour HepG2 Assay for Mitochondrial Membrane Potential (AID 2282911); settings: imaging, actives raise or lower the signal
Procedure, shortened: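 HepG2 cells exposed 24 h to 0.39–200 uM compounds in duplicate, 0.5% v/v DMSO final. MitoTracker Red CMXRos 250 nM loaded 30 min before formaldehyde fixation; high-content imaging at 20x, bidirectional fit versus DMSO.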

[7] = APR_HepG2_MitoMass_24hr: Apredica 24-hour HepG2 Assay for Mitochondrial Mass (AID 2282912); settings: high-content imaging, actives raise or lower the signal
Procedure, shortened: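 After 24 hr of treatment at 0.39 to 200 uM, HepG2 cells take up 250 nM MitoTracker Red CMXRos for 30 min and are then fixed with 3.7% formaldehyde. Per-well images are quantified, and any change in either direction is scored against solvent.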

[8] = APR_HepG2_CellCycleArrest_72hr: Apredica 72-hour HepG2 Assay for Cell Cycle Arrest (AID 2282914); settings: high-content imaging, actives raise or lower the signal
Procedure, shortened: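 HepG2 cells exposed 72 h in duplicate to 0.39–200 uM compound, 0.5% DMSO final. Formaldehyde-fixed, Hoechst 33342-stained nuclei imaged at 20x, six fields per well; DNA content per valid cell quantified by cell-cycle image analysis, bidirectional fit versus DMSO.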

[9] = APR_HepG2_CellLoss_72hr: Apredica 72-hour HepG2 Assay for Cell Loss (AID 2282915); settings: high-content imaging
Procedure, shortened: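 Cell number comes from Hoechst 33342-labelled nuclei, imaged at 20x after 3.7% formaldehyde fixation. Dosing was 0.39–200 uM, ten concentrations in duplicate, 0.5% DMSO final, for 72 h. Bidirectional fit relative to DMSO baseline.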

[10] = APR_HepG2_P-H2AX_72hr: Apredica 72-hour HepG2 Assay for H2AX Phosphorylation (AID 2282916); settings: imaging, actives raise or lower the signal;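 further: phospho-histone H2A.x immunostain intensity per cell marking DNA damage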
Procedure, shortened: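 Human hepatoma HepG2 cells are dosed across ten concentrations (0.39 to 200 uM, 0.5% v/v DMSO) and incubated 72 hr. Phospho-histone H2A.x is then detected by antibody staining alongside c-Jun and Hoechst, and quantified by automated fluorescence imaging.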

[11] = APR_HepG2_MitoticArrest_72hr: Apredica 72-hour HepG2 Assay for Mitotic Arrest (AID 2282918); settings: high-content imaging, actives raise or lower the signal
Procedure, shortened: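 HepG2 cells treated 72 h at 0.39–200 uM, 0.5% DMSO final; formaldehyde-fixed, stained with Hoechst 33342 and phospho-histone H3 antibody, imaged by high-content fluorescence; bidirectional fit versus DMSO.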

[12] = APR_HepG2_MicrotubuleCSK_72hr: Apredica 72-hour HepG2 Assay for Microtubule CSK Stabilty (AID 2282919); settings: HepG2 microtubule cytoskeleton, high-content imaging, actives raise or lower the signal
Procedure, shortened: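 High-content imaging of alpha-tubulin staining in fixed HepG2 cells after 72 hr treatment with ten concentrations from 0.39 to 200 uM (0.5% DMSO). Fitting was bidirectional against DMSO; taxol served as positive control.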

[13] = APR_HepG2_P-H2AX_24hr: Apredica 24-hour HepG2 Assay for H2AX Phosphorylation (AID 2282920); settings: high-content imaging, actives raise or lower the signal
Procedure, shortened: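 HepG2 cells dosed 24 h at 0.39–200 uM (10 points, duplicate, 0.5% DMSO final). Formaldehyde-fixed and permeabilized, then immunostained for phospho-H2A.x with Hoechst. Fluorescence quantified by high-content imaging, fitted bidirectionally versus DMSO.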

[14] = APR_HepG2_StressKinase_72hr: Apredica 72-hour HepG2 Assay for Stress Kinase (AID 2282921); settings: HepG2 stress kinase (phospho-c-Jun) imaging, actives raise or lower the signal
Procedure, shortened: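 After a 72 h compound treatment spanning 0.39 to 200 uM, formaldehyde-fixed cells are labelled for phosphorylated c-Jun and nuclei, imaged by automated fluorescence microscopy, and activity is fitted in both directions relative to DMSO controls.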

[15] = APR_HepG2_StressKinase_24hr: Apredica 24-hour HepG2 Assay for Stress Kinase (AID 2282922); settings: HepG2 stress kinase (phospho-c-Jun) imaging, actives raise or lower the signal
Procedure, shortened: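 High-content imaging of phospho-c-Jun immunofluorescence in fixed, permeabilized HepG2 cells after 24 h dosing. Ten concentrations, 0.39 to 200 uM, run in duplicate at 0.5% v/v DMSO; gain or loss of signal versus DMSO.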

[16] = APR_HepG2_MitoMass_72hr: Apredica 72-hour HepG2 Assay for Mitochondrial Mass (AID 2282924); settings: high-content imaging, actives raise or lower the signal;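 further: MitoTracker Red CMXRos stain intensity per cell imaged as mitochondrial mass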
Procedure, shortened: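 Readout is imaged MitoTracker Red (250 nM, 30 min, pre-fixation) signal, fitted bidirectionally against DMSO baseline. Human HepG2 liver cells received compound 0.39–200 uM in duplicate for 72 hr, final DMSO 0.5%.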

[17] = APR_HepG2_MitoMembPot_72hr: Apredica 72-hour HepG2 Assay for Mitochondrial Membrane Potential (AID 2282917); settings: imaging, actives raise or lower the signal
Procedure, shortened: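 Membrane potential read by MitoTracker Red CMXRos (250 nM, 30 min, pre-fixation) fluorescence imaging of HepG2 after 72 hr exposure. Ten concentrations, 0.39–200 uM, duplicate wells, 0.5% DMSO; fitted in both directions against DMSO baseline.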

[18] = ACEA_ER_80hr: ACEA Biosciences xCELLigence Real-Time Cell Analysis on Estrogen Receptor Agonism for Proliferation (AID 2282667; active means hit-call score of the fitted dose curve at least 0.9, where 1 is the maximum); settings: T47D proliferation, impedance (xCELLigence), 80 h
Procedure, shortened: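 T-47D cells monitored by electrical impedance (xCELLigence) with compound present throughout; 80 h timepoint, positive-direction fitting versus DMSO. Eight-point 1:4 dilutions from 100 uM final, duplicate plates.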

[19] = APR_HepG2_p53Act_24hr: Apredica 24-hour HepG2 Assay for p53 Activation (AID 2282913); settings: high-content imaging, actives raise or lower the signal;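 further: p53 protein immunofluorescence averaged per cell in HepG2 with Hoechst nuclei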
Procedure, shortened: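 HepG2 cells exposed 24 h to compounds at 0.39–200 uM in duplicate, 0.5% v/v DMSO final; fixed, permeabilized, stained with anti-p53 antibody and Hoechst 33342; fluorescence imaging; bidirectional curve fit versus DMSO.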

[20] = APR_HepG2_p53Act_72hr: Apredica 72-hour HepG2 Assay for p53 Activation (AID 2282923); settings: high-content imaging, actives raise or lower the signal;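 further: average cellular p53 protein immunofluorescence intensity in HepG2 cells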
Procedure, shortened: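 Imaging-based endpoint: after 72 hr compound exposure (up to 200 uM, 0.5% DMSO), fixed and permeabilized monolayers were labelled with anti-p53 antibody and imaged; signal change in either direction was fitted relative to DMSO controls.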

Measured: AC50

COS(C)(=O)=O
not listed: [17] | [18] | [19] | [20]
inactive: all other assays above

OC[C@H]1O[C@@H]2O[C@H]3[C@H](O)[C@@H](O)[C@@H](O[C@H]4[C@H](O)[C@@H](O)[C@@H](O[C@H]5[C@H](O)[C@@H](O)[C@@H](O[C@H]6[C@H](O)[C@@H](O)[C@@H](O[C@H]7[C@H](O)[C@@H](O)[C@@H](O[C@H]1[C@H](O)[C@H]2O)O[C@@H]7CO)O[C@@H]6CO)O[C@@H]5CO)O[C@@H]4CO)O[C@@H]3CO
not listed: [18] | [19] | [20]
inactive: all other assays above

CCOc1ccc2[nH]cc(C(=O)NCc3ccccc3)c(=O)c2n1
active: [18] 69 µM | [5] 104 µM | [9] 106 µM | [10] 105 µM | [11] 109 µM
not listed: [17] | [19] | [20]
inactive: all other assays above

O=S(=O)(O)c1ccc(N=Nc2c(O)ccc3cc(S(=O)(=O)O)ccc23)cc1
not listed: [18] | [19] | [20]
inactive: all other assays above

COCc1nnc(-c2ccc[n+]([O-])c2)n1-c1c(Cl)c(Cl)cc2[nH]c(=O)c(=O)[nH]c12
not listed: [18] | [19] | [20]
inactive: all other assays above

CC(C)CCCCCCOC(=O)C1CCCCC1C(=O)OCCCCCCC(C)C (stereo not drawn)
not listed: [18] | [19] | [20]
inactive: all other assays above

O=C(O)c1cccc(C(=O)O)c1
not listed: [11] | [12] | [16] | [17] | [19] | [20]
inactive: all other assays above

CC(=O)c1ccccc1
not listed: [17] | [18]
inactive: all other assays above

c1ccc2c(c1)-c1cccc3c1c-2cc1ccccc13
active: [3] 5.87 µM | [5] 15.5 µM | [6] 70.4 µM | [7] 8.67 µM | [8] 2.38 µM | [9] 7.58 µM | [10] 0.0391 µM | [16] 0.0391 µM
not listed: [18] | [19] | [20]
inactive: all other assays above

OCCOCCOCCO
not listed: [18]
inactive: all other assays above

OC(CCl)CCl
not listed: [18]
inactive: all other assays above

NC(=O)N(O)[C@@H]1COc2cc(OCc3ccccc3)ccc21
active: [6] 52.2 µM
not listed: [17] | [19] | [20]
inactive: all other assays above

C[C@@H](Oc1ccc(CNC(=O)c2cccnc2Oc2ccc3c(c2)OCO3)c(F)c1)C(=O)O
active: [6] 0.0391 µM
not listed: [17] | [18] | [19] | [20]
inactive: all other assays above

Cc1nccn1-c1ccc(Sc2cccc(C3(C(N)=O)CCOCC3)c2)cc1
active: [3] 3.13 µM | [7] 19.8 µM | [8] 5.05 µM | [9] 17.4 µM | [10] 40.9 µM | [13] 73.4 µM | [14] 64 µM
not listed: [17] | [18] | [19] | [20]
inactive: all other assays above

CC[C@H](C)C(=O)O[C@H]1C[C@H](O)C=C2C=C[C@H](C)[C@H](CC[C@@H](O)C[C@@H](O)CC(=O)O)[C@H]21
not listed: [17] | [18] | [19] | [20]
inactive: all other assays above
